# Data from PubChem BioAssay (NCI).
# Where “and” joins values, the source holds several entries; their conditions need not be identical. Identical values can stand only once. This is part of a sample that, as a whole, favours compounds with a hit. Of some 83,000 tested, about 20% had one in any assay.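 How to read the values: 0–100, growth inhibition (40 = 60% inhibited); 0, no net growth; -100 to 0, cell death (-40 = 40% of starting cells died; -100 = all dead).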 A number with no mark means an inactive call. Calls of active or inactive are those of the source. Rule for the calls: active = growth percent below 10; inactive = the rest.
# System: MDA-MB-468 breast
# Assay: NCI-60 one-dose screen, 48 h (100 = growth as untreated, 0 = no growth, -100 = all killed)
# Settings: 10 µM unless noted
row,SMILES,growth
1,Nc1nc2c(nnn2C2CC(O)C(CO)O2)c(=O)[nH]1 (stereo not given),22.8%
2,CCCCCCCCCCCCCCCCCCOP(=O)(O)O,108%
3,C=C(C)[C@@H]1CC[C@]2(C(=O)NC3CCCCC3)CC[C@]3(C)[C@H](CC[C@@H]4[C@@]5(C)CCC(=O)C(C)(C)[C@@H]5CC[C@]43C)[C@@H]12,83.5%
4,O=c1sc2ncnc3ncn1c32,8.83% (active)
5,Oc1ccc(CCC2CCNc3ccccc32)cc1 (stereo not given),46.8%
6,O=C(Nc1cccc(F)c1)Nc1cccc(Cl)c1,90%
7,COc1ccc(-c2cnc(SCC(=O)Nc3ccc(-c4nc5ccccc5s4)cc3)n2-c2ccc(OC)cc2)cc1,-12.7% (active)
8,O=C(CN(C(=O)Cn1c(=O)n2nnnc2c2ccccc21)c1ccccc1C(F)(F)F)Nc1ccc(C(F)(F)F)cc1,108%
9,CCCCCCCCCc1cc[n+](CC(=O)c2ccc([N+](=O)[O-])cc2)cc1,-18.6% (active)
10,CCNCc1c(-c2cccc(OC(F)(F)F)c2)[nH]c2ccc(N3CCCC3)cc2c1=O,36.6%
11,Cc1ccc(-c2nc(C#N)c(S(=O)(=O)NCCO)o2)cc1,37.1%
12,CC(C)(C)c1ccc(O)c(Cc2cc(C(C)(C)C)ccc2O)c1,119%
13,C[C@H]1c2[nH]c3ccccc3c2C[C@H]2C(=O)N(CCCCCCC(=O)NO)CC(=O)N21,60.3%
14,COc1ccc2nc(-c3ccc(Cl)cc3)cc(-c3nnc(SCC(=O)Nc4ccc(C(C)=O)cc4)n3-c3ccccc3)c2c1,91.2%
15,COc1ccc(NC2=C(Cl)C(=O)C(C)=C(C)C2=O)cc1,-38.4% (active)
16,COc1cc(-n2cc(-c3cc(O)c(C/C=C(\C)CCC=C(C)C)c(O)c3)nn2)cc2c1O[C@]1(C)CC[C@@H](O)C(C)(C)[C@H]1C2,-14.6% (active)
17,N=C(N)c1ccc(-c2ccc(-c3ccc(Cl)cc3Cl)o2)cc1,-84.4% (active)
18,CCN(Cc1ccccc1)c1ccc(SC#N)cc1,72.3%
19,CC1=C(C)C(=O)C(Nc2ccccc2)=C(Cl)C1=O,-76% (active)
20,COc1cccc2c(=O)c3c(sc12)c(NCCCNCCO)nc1ccccc13,71.3%

row,SMILES,growth
1,COc1cc2c(Nc3ccc(Cl)c(Cl)c3F)ncnc2cc1OCC1C[C@@H]2CN(C)C[C@@H]2C1 (stereo not given in full),-86.1% (active) and -71.9% (active)
2,C#Cc1cccc(NC(=O)c2cccc(NC(=O)CCl)c2)c1,-52.7% [8.25 µM] (active)
3,CCCCCN(CCCCC)CCCCCCCCN1CCCc2ccccc21,99.9%
4,COc1ccc(/C=C(\C#N)n2nc3cccc(F)c3n2)cc1,100%
5,COc1ccc2[nH]c(C(=O)OCc3ccc4c(Br)cc(Br)c(O)c4n3)cc2c1,-77.4% (active)
6,O=C(N/N=C/[C@H](O)[C@@H](O)[C@@H](O)[C@H](O)CO)c1ccc(NC(=O)c2cccnc2)cc1,105%
7,COC(=O)Nc1ccc(NC(=O)OC)cc1,97.3%
8,CC(=O)N1C(=S)NC(=O)C1Cn1c(-c2ccccc2)nc2ccccc21 (stereo not given),96.8%
9,CCOC(=O)/C(F)=C/C1CC1C1CCCCC1 (stereo not given),96.9%
10,COc1cc2ncnc(Nc3ccc(F)c(Cl)c3)c2cc1OCC(=O)N1CCN(c2ccccc2)CC1,-17.5% (active)
11,CN(C)CC(=O)Nc1ccc2ncnc(Nc3ccc(Oc4cccc(C(F)(F)F)c4)c(Cl)c3)c2c1,-2% (active)
12,Cc1ccc(NC(=O)c2sc3nc4c(cc3c2N)C(=O)CCC4)cc1Cl,105%
13,COc1cc(-c2cccc([N+](=O)[O-])c2)c(-c2nc(-c3ccccc3)c(-c3ccccc3)n2C2CC2)cc1OC,49.4%
14,Cc1cc(C)n(Nc2nc3ccccc3[nH]c2=O)c(=O)c1C#N,90.8%
15,CNC(=O)c1cc(Oc2ccc3c(c2)sc2nc(-c4ccc(Cl)c(C(F)(F)F)c4)cn23)ccn1,5.6% (active)
16,CCOC(=O)c1c(-c2ccc(C)cc2)c(C#N)c(=O)n(-c2cccc(C(F)(F)F)c2)c1N,99.9%
17,O=C(Oc1ccccc1)c1ccccc1Cl,102%
18,C=C(C)[C@@H]1CC[C@]2(C(=O)N3CCN(C)CC3)CC[C@]3(C)[C@H](CC[C@@H]4[C@@]5(C)CC[C@H](O)C(C)(C)[C@@H]5CC[C@]43C)[C@@H]12,-67.3% (active)
19,[2H]C([2H])([2H])Oc1ccc(/C=C/C(=O)/C=C(O)/C=C/c2ccc(OC([2H])([2H])[2H])c(OC([2H])([2H])[2H])c2)cc1OC([2H])([2H])[2H],1.44% (active)
20,COc1ccc(-c2[nH]nc(N)c2-c2cc(OC)c3c(c2)OCO3)cc1,33.5%
